# Most compounds without a hit are left out; they make up all but 3.5% or so of the library.
# GPR151 activ – activators of human GPR151, primary screen, cell-based, PathHunter beta-arrestin, luminescence; G-protein coupled receptor 151 (Homo sapiens), Q8TDV0; PathHunter beta-arrestin GPR151 cells; activation, % at 11.2 µM; hit rate 1% among 650,000; in the data active means activation above about 4.9%;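 further: 0% = median of compound wells and 100% = cells with positive control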
# MITF primary – MITF inhibitors, primary screen, biochemical, AlphaScreen, human; Microphthalmia-associated transcription factor (Homo sapiens), O75030; AlphaScreen MITF homodimerization, bead proximity signal; inhibition, % at 2.6 µM; hit rate 0.91% among 650,000; AID 1259374, 2018; in the data active means inhibition above about 50%;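 further: 0% = vehicle wells with protein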
# TEAD-YAP block – TEAD-YAP interaction inhibition, primary screen, TEAD-YAP interaction inhibitor project, luminescence, HEK-TIYL cells. TEAD-Gal4/YAP UAS-luciferase luminescence. inhibition, % at 9.12 µM. hit rate 1.4% among 640,000. AID 1259422, 2018; in the data active means inhibition above about 32%;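 further: 0% = median of test compound wells and 100% = reference inhibitor wells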
# FBW7 act – FBW7 E3 ligase activators, primary screen, biochemical, AlphaScreen, human. hit rate 0.13% among 650,000. F-box/WD repeat-containing protein 7 (Homo sapiens), Q969H0. normalized activity (activation), % at 26.1 µM. AlphaScreen FBW7–phospho-cyclin E peptide binding, activator screen. AID 1259310, 2017; in the data active means normalized activity above about 1.9%;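 further: purified mutant Fbw7 with reduced substrate affinity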
# Target sequence (Q969H0 whole entry, looked up): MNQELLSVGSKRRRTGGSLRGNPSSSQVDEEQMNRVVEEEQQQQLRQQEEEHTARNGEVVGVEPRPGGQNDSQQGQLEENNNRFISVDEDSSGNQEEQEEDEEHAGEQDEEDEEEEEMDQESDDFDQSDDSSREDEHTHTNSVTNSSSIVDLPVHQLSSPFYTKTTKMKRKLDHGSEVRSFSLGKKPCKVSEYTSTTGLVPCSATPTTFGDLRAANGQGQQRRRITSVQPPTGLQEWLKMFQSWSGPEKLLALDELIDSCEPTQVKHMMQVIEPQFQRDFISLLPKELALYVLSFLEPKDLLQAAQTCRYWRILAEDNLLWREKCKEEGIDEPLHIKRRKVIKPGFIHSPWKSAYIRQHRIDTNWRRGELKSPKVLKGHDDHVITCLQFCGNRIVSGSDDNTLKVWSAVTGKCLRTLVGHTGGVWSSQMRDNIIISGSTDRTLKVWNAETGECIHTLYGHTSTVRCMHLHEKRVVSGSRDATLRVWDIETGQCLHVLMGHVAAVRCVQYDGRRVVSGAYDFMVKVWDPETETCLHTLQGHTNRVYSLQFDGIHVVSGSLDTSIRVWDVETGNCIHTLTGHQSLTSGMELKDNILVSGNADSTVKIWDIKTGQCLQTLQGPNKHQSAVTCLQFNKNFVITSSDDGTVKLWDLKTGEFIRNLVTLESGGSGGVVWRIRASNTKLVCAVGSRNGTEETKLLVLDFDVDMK
# * hit, by the source's call.
SMILES,GPR151 activ,MITF primary,TEAD-YAP block,FBW7 act
Cc1ccc(N2C(=O)NC(=O)/C(=C\c3ccco3)C2=O)cc1C,0.6,4.8,4.1,-0.2
Nc1cccc2c1C(=O)c1c(oc3c1ccc1ccccc13)C2=O,-1.6,-2.8,78.3*,-0.3
CN(C)c1ccc(-c2nc3ccccc3c(=O)[nH]2)cc1,-6.6,6.7,71.7*,0.5
CCCCc1ccc(C(=O)N/C(=C\c2ccc(C)cc2)C(=O)Nc2ccc(C)cc2)cc1,1.6,-0.3,-2.0,0.0
Cc1cc(NC(c2cccc([N+](=O)[O-])c2)c2ccc3cccnc3c2O)no1 (configuration not stated),0.7,7.5,86.3*,-1.1
CC(C)(CO)NC(=O)c1cc(-c2ccc(Cl)cc2Cl)on1,-1.1,-14.6,48.3*,0.1
O=C(COc1ccccc1)NC(c1ccco1)c1cc(Cl)c2cccnc2c1O (configuration not stated),-0.8,24.8,85.3*,-0.4
O=C1CC(C(=O)NCc2ccc3c(c2)OCO3)Cc2nc(NC(=O)C3CCC3)sc21 (configuration not stated),3.0,-0.3,-28.9,-0.2
CNc1nc(N2CCOCC2)nc(C)c1[N+](=O)[O-],1.4,4.1,-2.6,0.1
CCC(=O)NC(c1nnc2n1CCN(Cc1ccc(OC)c(C)c1)CC2)C(C)C (configuration not stated),0.4,-3.7,0.8,0.1
Cc1ccc(/C=C/C(=O)Nc2nccs2)cc1,-7.3,18.4,69.2*,-0.1
Cc1ccc(-n2nnnc2-c2nc3ccccc3s2)cc1,-2.2,15.2,2.3,0.2
O=C(Nc1cccc(O)c1)c1cc(-c2ccc(O)cc2)on1,-2.7,5.1,65.3*,0.1
O=[N+]([O-])c1ccc(C(Nc2ccccn2)c2ccc3cccnc3c2O)cc1 (configuration not stated),-0.5,14.7,71.9*,-1.1
O=C(NCc1cccc(C(F)(F)F)c1)c1cccc(N2CCC(N3CCOCC3)CC2)n1,1.8,-9.3,35.8*,-0.1
Cc1cccn2c(CNC(C)CCn3cccn3)c(C(=O)N(C)CCc3ccccc3)nc12 (configuration not stated),0.1,23.0,-2.5,0.1
COc1ccc(CCNc2nc(Nc3ccncc3)nc3nc[nH]c23)cc1,0.0,1.7,44.2*,-0.1
CCCCN1/C(=C/c2cccc[n+]2C)Sc2cc(NC(C)=O)ccc21,1.0,25.6,6.4,0.3
COc1ccc(-c2cnc3ccc(N[C@H](CO)C(C)C)nn23)c(OC)c1,-0.2,-4.7,-16.7,2.0*
O=C(Nc1ccc2c(c1)CN(S(=O)(=O)c1cccnc1)CC2)c1ccccc1Cl,3.2,-5.7,46.0*,-0.2
NC(=O)c1ccccc1N=Cc1ccc(Br)s1,3.3,13.8,8.0,0.1
COc1ccc(-c2ccc(C(=O)Nc3cc(OC)c(OC)c(OC)c3)s2)cc1,-3.4,24.0,35.9*,0.0
COc1ccc(CCNC(=O)NCCc2ccc3c(c2)CCCN3C)cc1,-1.7,11.4,16.1,0.4
Cc1ccc(S(=O)(=O)Nc2nc(O)c(C3=c4cc([N+](=O)[O-])ccc4=NC3=O)s2)cc1,1.9,10.6,-1.9,0.0
COc1ccc(CCNc2ncnc3scc(-c4ccccc4)c23)cc1OC,2.7,-8.9,50.4*,-0.1
SMILES,GPR151 activ,MITF primary,TEAD-YAP block,FBW7 act
COc1ccc(N2C(=O)/C(=C\C=C\c3ccco3)C(=O)NC2=S)cc1,-1.4,76.5*,-1.4,-0.2
COc1ccc(Cc2cnc(NC(=O)c3sc4ccccc4c3Cl)s2)cc1,2.2,-21.9,48.2*,0.0
O=[N+]([O-])c1ccccc1OCCOc1cccc2cccnc12,-0.3,0.5,-33.7,0.1
COc1cc(/C=C/c2ccncc2)ccc1OC(=O)c1c(OC)cccc1OC,0.4,14.2,1.4,0.1
CC(C)CC(=O)Nc1nc2ccc(S(=O)(=O)N3CCCCC3)cc2s1,0.6,-0.4,51.9*,-0.1
OCc1ccc(-c2cnc3ccc(NCc4ccc5c(c4)OCO5)nn23)cc1,-1.0,11.4,57.7*,0.7
CNC(=O)c1ccc(NC(=O)CC(NC(N)=O)c2ccccc2Cl)cc1 (configuration not stated),1.9,-1.3,-0.5,0.5
COC(=O)C1CCN(c2cc(-c3ccccc3)ncn2)CC1,-0.3,8.4,-35.4,0.0
Cc1ccc(N=c2c([N+](=O)[O-])nn(-c3cccc(Cl)c3)n2O)cc1,0.4,12.1,20.7,-0.5
CC1=NN(c2cccc(C(=O)O)c2)C(=O)/C1=C\c1cc2c(cc1Cl)OCO2,0.5,61.5*,-0.5,-0.9
